Bioassay records: PubChem BioAssay, several laboratories
Only some compounds are listed: those with a hit (about 3.3% of all), similar ones and a draw of the others.
Cl transport mod = KCC2 cotransporter modulators, thallium flux, primary screen, cell-based, HEK293 KCC2, FluoZin-2 fluorescence, MLSMR | KCC2 cells, thallium flux FluoZin-2 fluorescence | B-score of Tl+ flux slope (higher = more flux/activation; lower = inhibition) at 10 µM | hit rate 2.2% among 190,000 | AID 1456, 2008;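 active = thallium flux slope and its plate-corrected score both differing from the plate sample mean at a set confidence after two filtering rounds, in either direction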;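 note: slope of fluorescence scaled to starting intensity during 10 to 20 s after thallium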
Efflux pump inh = inhibitors of Candida efflux pumps in yeast, primary screen, S. cerevisiae, Nile Red, multiplex | S. cerevisiae Candida pump triplex | inhibition, % at 10 µM | hit rate 0.44% among 330,000;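 active = plate passing quality check with inhibition over a set limit, or well fluorescence over plate mean plus 4 SD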;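 note: Nile Red retained in pooled yeast measured as flow cytometry median fluorescence; 0% = buffer negative control and 100% = Enniatin B positive control; higher means more Nile Red kept so more efflux inhibition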
Cardio protect = cardioprotection against H2O2-induced cell death, primary screen, uHTS, H9c2 cells, ATPLite luminescence; hit rate 0.63% among 360,000; H9c2 cardiomyocytes, H2O2 injury protection, 2 h; protection from H2O2 cell death, % at 20 µM;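 active = compounds giving at least 50% protection of heart cells from peroxide-induced death in the single-dose screen, raw or plate-pattern-corrected value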;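 note: 0% = DMSO wells with peroxide and 100% = DMSO wells without peroxide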
PHOSPHO1 block = PubChem AID 1565. recombinant PHOSPHO1, absorbance phosphatase assay. hit rate 1.1% among 290,000. inhibition, % at 13.3 µM; in the data active = inhibition above about 60%
Target sequence (Q8TCT1 whole entry, looked up): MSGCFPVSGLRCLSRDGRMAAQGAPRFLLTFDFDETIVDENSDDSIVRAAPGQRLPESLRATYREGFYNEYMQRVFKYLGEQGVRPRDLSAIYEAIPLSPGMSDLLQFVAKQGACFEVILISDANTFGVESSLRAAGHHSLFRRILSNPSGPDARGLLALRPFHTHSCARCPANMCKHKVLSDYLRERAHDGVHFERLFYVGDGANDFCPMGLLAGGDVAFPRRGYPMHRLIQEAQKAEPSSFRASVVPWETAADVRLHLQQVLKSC
Calb FLC = C. albicans growth inhibition with fluconazole, primary screen, CaCi-2 strain, Alamar Blue fluorescence; hit rate 0.57% among 300,000; C. albicans CaCi-2 (fluconazole-resistant clinical isolate) + fluconazole, 48 h; growth inhibition, % (no concentration beside the values);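 active = growth inhibition above about 58% in most replicates, limit read from the data, passing the limit was not always enough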;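 note: all wells also contain fluconazole at 8 µg/ml as a sub-toxic cotreatment; 0% = median of DMSO wells and 100% = median of geldanamycin control wells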
* = called active by the depositor; ? = inconclusive; · = not tested or not shown.

SMILES | Cl transport mod | Efflux pump inh | Cardio protect | PHOSPHO1 block | Calb FLC
COc1ccc(NC(=O)COc2cccc3c2CCNC3=O)cc1 | · | · | 68* | · | -1
CCn1c(-c2ccccc2O)n[nH]c1=S | -0.013 | 0 | 0 | 65* | 3
O=C(Nc1nc(-c2ccccn2)cs1)C1COc2ccccc2O1 (centres undefined) | -0.86 | 0 | 31 | 46 | ·
CCOC(=O)Cc1csc(NC(=S)NC(=O)c2ccccc2Br)n1 | 50* | 0 | -2 | -10 | 5
CCOCCCNC(=O)c1ccc(N(C)S(=O)(=O)c2ccc(OC)cc2)cc1 | -0.67 | 0 | 3 | 18 | 106*
Cc1cc(N2C(=O)C(O)=C(C(=O)c3cc4ccccc4o3)C2c2cccs2)no1 (centres undefined) | · | 0 | 7 | 2 | ?
CCCCc1nc2cc(C(=O)NC3CCOC(C)(C)C3)ccc2o1 (centres undefined) | · | 0 | 5 | 17 | -7
CC1(c2ccccc2)CC(C)(C)N2C(=O)/C(=C3\SC(=S)NC3=O)c3cccc1c32 (centres undefined) | 20* | 0 | -18 | 6 | -3
Cc1cc(C)n2cc(CSc3nnc(-c4ccccc4)o3)nc2n1 | · | 0 | -8 | 78* | -2
CCNC(=S)N/N=C(\C)c1cc2ccccc2o1 | 9.1* | -1 | -8 | -16 | -4
CN1/C(=C\C(=O)CN2C(=O)NC3(CCCCCC3)C2=O)C(C)(C)c2ccccc21 | -3.6* | 0 | -19 | 17 | 3
COc1ccc(N(CC(=O)Nc2cccc(C)c2C)S(=O)(=O)c2c(C)[nH]c(=O)[nH]c2=O)cc1 | -0.11 | 0 | 1 | 22 | 12
O=C(NCCCc1ccccc1)Nc1cccc(Cl)c1 | -2.5 | 0 | -11 | -1 | 107*
Cn1nc([N+](=O)[O-])c(C(C#N)c2ccccn2)c(Cl)c1=O (centres undefined) | -0.18 | 0 | -16 | 32 | ·
NC(N)=N/N=C/c1ccc(OCc2ccc(Cl)cc2)cc1 | · | 0 | -22 | 2 | 111*
Cc1nn(-c2ccccc2)c(C)c1-c1cc(C(=O)N/N=C/c2ccc(O)cc2)[nH]n1 | -1.7 | 0 | 56* | 28 | -4
CCn1c2ccccc2c2cc(/C=N/n3cnnc3)ccc21 | -1.7 | 0 | -4 | -11 | 11
CCCCOc1ccc(CSc2nc(C)[nH]c2[N+](=O)[O-])cc1[N+](=O)[O-] | -0.56 | 0 | -12 | 61* | 40
O=C(NCc1n[nH]c(=O)c2ccccc12)C1CC(=O)N(c2ccc(Cl)cc2)C1 (centres undefined) | · | 0 | 59* | · | 4
COc1ccc(/C=N/n2c(=S)n(C)c3ccccc32)cc1OC | -1.1 | 0 | 3 | 73* | 5
CC1Cc2ccccc2C(=O)N1 (centres undefined) | 0.89 | 0 | 97* | 18 | -13
Cc1cc(=O)n2nc(N3CCC(C(=O)NCc4cccc(Br)c4)CC3)sc2n1 | · | 0 | -4 | 33 | 1
Cc1ccc(C(=O)NC(=O)OCCn2c(C)cnc2[N+](=O)[O-])cc1 | · | 0 | 5 | 32 | 88*
S=c1[nH]nc(CCSCc2ccccc2)n1-c1ccccc1 | -1.4 | 0 | -3 | -20 | -4
CCC(Sc1nc(C)cc(C)n1)C(=O)NC1=NN=C(c2ccc(C)cc2)CS1 (centres undefined) | · | 0 | -4 | 104* | -6
SMILES | Cl transport mod | Efflux pump inh | Cardio protect | PHOSPHO1 block | Calb FLC
O=C(NCCN1CCN(c2ccccc2F)CC1)c1cccn2c(=O)c3ccccc3nc12 | · | 0 | 71* | 0 | -20
O=C(c1ccc2n[nH]nc2c1)N1CCN(c2ccc(C(F)(F)F)cn2)CC1 | · | 0 | -7 | · | ·
Cc1ccccc1NC(=S)NC(=O)c1cncc(Br)c1 | 29* | 0 | -3 | -16 | ?
COc1cccc(-c2nnc3sc(-c4ccco4)nn23)c1 | -0.73 | 0 | 17 | 74* | 4
CCOC(=O)CC1C(=O)NCCN1C(=O)c1c(Cl)cccc1Cl (centres undefined) | · | 0 | 9 | -3 | 92*
Cc1cccc(OCC(=O)NCCNC(=O)c2ccccn2)c1 | · | 0 | 4 | 13 | 2
Cc1ccc(C(=O)NC2CCCc3c2cnn3-c2ccc(F)cc2F)cn1 (centres undefined) | · | 0 | -12 | 38 | -3
Cc1cccc(NC(=S)NC(=O)c2cc(-c3ccccc3)nc3ccccc23)c1 | 8.5* | 0 | 6 | 6 | -3
O=C(Nc1ccc2nc(-c3ccco3)c(-c3ccco3)nc2c1)NC1CC1 | -0.11 | · | 6 | 22 | 7
O=C(C1COc2ccccc2O1)N1CCN(c2ccc([N+](=O)[O-])cc2)CC1 (centres undefined) | · | -1 | 10 | · | ·
COCc1nnc(NC(=O)c2cc(Cl)ccc2OC)s1 | 1 | 0 | -1 | 14 | ?
Cc1n[nH]c(C)c1CCNC(=O)C1CCC(=O)N(Cc2ccccc2F)C1 (centres undefined) | · | 0 | 3 | 13 | 4
Oc1ccc(N=Cc2ccc(O)c(O)c2)cc1 | -0.25 | 0 | -5 | 2 | 31
CCOc1ccccc1CN1CCNC(=O)C1CC(=O)NCCN1CCOC1=O (centres undefined) | · | -1 | -6 | 15 | -8
CCN(Cc1ccccc1)C(=S)NC(=O)c1ccccc1Br | · | 0 | 9 | 22 | 0
O=C(Nc1ccc(N2CCOCC2)cc1)Nc1ccc2nc(-c3ccco3)c(-c3ccco3)nc2c1 | -0.82 | 0 | 63* | 4 | -4
Cc1ccc2[nH]c3c(c2c1)CCCC3=O | -0.39 | 0 | 1 | -11 | 4
O=C(OCCOc1ccc(Br)cc1)c1ccc(Cl)nc1 | 0.39 | 0 | -7 | 33 | 110*
CN(C(=O)c1ccncc1)C1CCCCC1 | · | 0 | 6 | -34 | 2
Cc1ccc(Cl)cc1NC(=O)CNC(=O)N1CC(=O)Nc2ccccc21 | · | 0 | -5 | 80* | -3
Cc1c(C)c2ccc(OCC(=O)c3ccccc3)cc2oc1=O | · | 0 | -4 | 37 | -4
CC(C)c1ccc(NC(=O)C(=O)C2C(=O)Nc3ccccc32)cc1 (centres undefined) | · | 0 | -9 | 16 | 9
CCCn1c(=O)c(C(=O)NCc2ccccc2)c(O)c2ccccc21 | · | 0 | 8 | 41 | -21
CCOc1cccc(-c2nn3c(-c4ccco4)nnc3s2)c1 | · | 0 | 64* | 26 | 14
CC(OC(=O)c1ccc2ncsc2c1)C(=O)NC1CCCCC1C (centres undefined) | · | 0 | 1 | · | -3
CCc1ccc(-c2cc(-c3n[nH]c(=S)n3CC)c3ccccc3n2)cc1 | 2.4 | 0 | · | 21 | 1
Cc1nc2ccc(NC(=O)COc3ccccc3)cc2s1 | -1 | · | -2 | -19 | 108*
